Active and inactive are the calls of the source.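 How the source made its calls: active means compound cutting binding or function at one or more panel targets by over half; inactive means the rest.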
Experiment: radioligand displacement at CNS targets panel – biochemical, Ricerca panel, percent inhibition, selectivity assay for M4 PAM project, profiling panel (AID 588758)
Conditions: Ricerca radioligand binding panel, % inhibition, at 10 µM, stronger effect = higher value

Cc1nc2sc(C(=O)NCc3ccncc3)c(N)c2c(C)c1Cl
inhibition (GABA-A flunitrazepam site binding): 64% | inhibition: 79% (active) | inhibition (measured here: 5-HT2B receptor binding): 74% | inhibition (measured here: 5-HT3 receptor binding): 35% | inhibition (measured here: Adenosine A3 binding): 40% | inhibition (measured here: Adrenergic beta2 binding): 36% | inhibition (measured here: GABA-B 1A binding): 25% | inhibition (measured here: Muscarinic M1 binding): 9% | inhibition (measured here: Muscarinic M2 binding): 10% | inhibition (measured here: Muscarinic M3 binding): 14% | inhibition (measured here: Norepinephrine transporter binding): 35% | inhibition (measured here: Serotonin transporter binding): 3% | inhibition (measured here: hERG channel binding): 12%

From PubChem BioAssay AID588758 (Vanderbilt Specialized Chemistry Center, 2011)
